Source: PubChem BioAssay AID504441 (Broad Institute, 2011)
About 1,300 (0.42%) of roughly 310,000 compounds were called active. The sample holds actives, similar compounds and a random draw of the others, so the mix is not that of the screen. Cut-off read from the data, not from the text of the source: active = inhibition above about 50%; inactive = the rest.

Biological target: Dual specificity tyrosine-phosphorylation-regulated kinase 1A (Rattus norvegicus) (UniProt Q63470)
Assay: rat Dyrk1A kinase inhibitors, primary screen, biochemical, single point, plate reader (AID 504441);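 note: plate controls were vehicle with enzyme for no effect and no enzyme for full effect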
Conditions: ADP-Glo luminescence, NFATc1 peptide, at 12.5 µM, stronger effect = higher value

Q: `Oc1cccc(CCc2ccccn2)c1` was tested. Which inhibition did it give?
A: 7.91% (inactive)

Q: Which inhibition does the source give for `O=C(OC12CC3CC(CC(C3)C1)C2)c1ccc(NCc2cc(O)ccc2O)cc1` here?
A: 1.7% (inactive)

Q: How did the inhibition turn out when `O=c1nc(NO)ccn1C1CCCO1` (configuration not stated) was run?
A: -3% (inactive)

Q: Which inhibition does the source give for `CCN(CC)c1ccc(NC(=O)CCc2nnc3ccc(N4CCCCC4)nn23)c(C)c1` here?
A: 59.6% (active)

Q: Which inhibition does the source give for `Oc1ccc2nc(Cc3ccccc3)[nH]c2c1` here?
A: 10.9% (inactive)

Q: With `CC/C(=C(/c1ccccc1)c1ccc(OCC[N+](C)(C)C)cc1)c1ccccc1` as the molecule, how does the inhibition read?
A: 7.18% (inactive)

Q: Which inhibition does the source give for `CCc1cc2c(NC3CCCC3)ncnc2s1` here?
A: 53.2% (active)

Q: How did the inhibition turn out when `O=[N+]([O-])c1cc(Br)c(O)c(/C=N/Nc2nc3ccccc3s2)c1` was run?
A: 32.7% (inactive)

Q: For `CC(=O)OC1CCC2C3CCC4=C(CC(F)C(=O)C4)C3CCC12C` (configuration not stated), which inhibition is on record?
A: -2.02% (inactive)

Q: `O=C(Nc1ccccc1)Oc1cccc2cccnc12` was tested. Which inhibition did it give?
A: 7.72% (inactive)

Q: Which inhibition does the source give for `O=C(NNC(=O)c1ccccc1O)c1ccccc1O` here?
A: -1.63% (inactive)

Q: With `CC(C)C(=O)Nc1cccc(C(=O)Nc2ccc3c(c2)OCO3)c1` as the molecule, how does the inhibition read?
A: -2.73% (inactive)

Q: `COc1ccc2[nH]c(C)c(CCN(Cc3cccs3)C(=S)Nc3ccccc3OC)c2c1` was tested. Which inhibition did it give?
A: 57.4% (active)

Q: Which inhibition does the source give for `O=C1NCC(c2ccccc2)(c2ccccc2)C(=O)N1` here?
A: -4.54% (inactive)

Q: Which inhibition does the source give for `COc1ccc(Oc2cn[nH]c2-c2ccc(OC)cc2O)cc1` here?
A: 11.8% (inactive)

Q: Which inhibition does the source give for `CN(O)C(=S)c1ccccc1` here?
A: -0.499% (inactive)

Q: With `N#CC1=C(N)Oc2cc(N)ccc2C1c1ccccc1` (configuration not stated) as the molecule, how does the inhibition read?
A: 0.0153% (inactive)

Q: How did the inhibition turn out when `Nc1nc(NCCCN2CCOCC2)nc(Nc2ccccc2)c1[N+](=O)[O-]` was run?
A: 67.2% (active)

Q: How did the inhibition turn out when `Cc1ccccc1Nc1nc(-c2cccnc2)cs1` was run?
A: 9.73% (inactive)

Q: How did the inhibition turn out when `COc1cccc2cc(-c3cc(=O)oc4cc(C)c(O)cc34)oc12` was run?
A: -4.38% (inactive)

Q: Which inhibition does the source give for `NS(=O)(=O)c1ccc(-c2ccc(/C=C3\SC(=O)NC3=O)o2)cc1` here?
A: 87.9% (active)

Q: Which inhibition does the source give for `NC(=O)C1(Nc2ccccc2Cl)CCCC1` here?
A: -0.756% (inactive)

Q: With `COc1cc(C2c3cc4c(cc3C(O)C3COC(=O)C23)OCO4)cc(OC)c1OC` (configuration not stated) as the molecule, how does the inhibition read?
A: 0.167% (inactive)

Q: Which inhibition does the source give for `COc1ccccc1N(CC(=O)Nc1c(C)n(C)n(-c2ccccc2)c1=O)S(=O)(=O)c1ccccc1` here?
A: 8.43% (inactive)

Q: Which inhibition does the source give for `CCn1c(NC(=O)c2ccccc2)c(-c2cccs2)c(=O)c2ccccc21` here?
A: 65.9% (active)

Q: With `CCc1ccc(/C=C2\SC(N3CCOCC3)=NC2=O)cc1` as the molecule, how does the inhibition read?
A: 2.74% (inactive)

Q: `CCc1ccc(C(=O)C(C)OC(=O)CN2C(=O)NC3(CCCC3)C2=O)cc1` (configuration not stated) was tested. Which inhibition did it give?
A: 0.139% (inactive)

Q: With `O=C(Cc1ccc(S(=O)(=O)N2CCOCC2)s1)Nc1ccc(Br)c(C(F)(F)F)c1` as the molecule, how does the inhibition read?
A: 0.772% (inactive)

Q: How did the inhibition turn out when `Cc1cccc(NC(=S)N2CCC(C(=O)c3ccc(F)cc3)CC2)c1` was run?
A: 10.4% (inactive)

Q: With `CC(=O)Oc1ccc2c(C)c(CC(C)O)c(=O)oc2c1` (configuration not stated) as the molecule, how does the inhibition read?
A: 2.53% (inactive)

Q: With `CSc1ncnc2c1ncn2CC(=O)C1CCC2C3CCC4=CC(=O)CCC4(C)C3CCC12C` (configuration not stated) as the molecule, how does the inhibition read?
A: 5.41% (inactive)

Q: With `CCc1cc2c(NC(Cc3ccccc3)C(=O)O)ncnc2s1` (configuration not stated) as the molecule, how does the inhibition read?
A: 2.6% (inactive)

Q: How did the inhibition turn out when `Cn1c(=O)[nH]c(=O)c2c1nc(N1CCN(C(c3ccccc3)c3ccccc3)CC1)n2CCO` was run?
A: 1.27% (inactive)

Q: How did the inhibition turn out when `O=C(Cc1ccc(Cl)c(Cl)c1)Nc1ccc(SC(F)F)cc1` was run?
A: -0.116% (inactive)

Q: How did the inhibition turn out when `CC(=O)Nc1cccc(-c2nc3ccccc3s2)c1C` was run?
A: -0.865% (inactive)

Q: `O=C(O)C(c1cccs1)C1(O)CCCCC1` (configuration not stated) was tested. Which inhibition did it give?
A: 2.77% (inactive)

Q: `CCN1CCC(O)(/C=C/c2ccc(C)cc2)C(C(=O)/C=C/c2ccc(C)cc2)C1` (configuration not stated) was tested. Which inhibition did it give?
A: -5.12% (inactive)

Q: With `CC(=O)Oc1cccc(C(=O)Nc2ccccc2NC(=O)c2cccc(OC(C)=O)c2)c1` as the molecule, how does the inhibition read?
A: -0.37% (inactive)

Q: `COc1cc(/C=C/c2ccc(/C=C/c3cc(OC)c(OC)c(OC)c3)cc2)cc(OC)c1OC` was tested. Which inhibition did it give?
A: -1.84% (inactive)

Q: `COc1cccc(C(=O)NNC(=O)/C=C/c2ccccc2)c1` was tested. Which inhibition did it give?
A: 59.9% (active)

Q: How did the inhibition turn out when `COc1ccc(S(=O)(=O)N(C)C[C@@H]2Oc3ccc(NS(=O)(=O)c4cn(C)cn4)cc3C(=O)N([C@@H](C)CO)C[C@@H]2C)cc1` was run?
A: 0.973% (inactive)

Q: `CCN1C[C@@H]2[C@@H]3C(=O)N(Cc4ccccc4)C(=O)[C@@H]3[C@](C)(C1=O)N2C(=O)c1ccc(C(C)(C)C)cc1` was tested. Which inhibition did it give?
A: -5.8% (inactive)

Q: For `CSc1ccc(S(=O)(=O)N2CCC(C(=O)NCCc3ccccc3)CC2)cc1`, which inhibition is on record?
A: -0.684% (inactive)

Q: How did the inhibition turn out when `CCOC(=O)c1cccc(NC(=O)CCc2nnc3ccc(N4CCOCC4)nn23)c1` was run?
A: 2.86% (inactive)

Q: `COc1cccc(NC(=S)N(CCc2c(C)[nH]c3ccccc23)Cc2ccco2)c1` was tested. Which inhibition did it give?
A: 7.39% (inactive)

Q: Which inhibition does the source give for `O=C1/C(=C\c2ccc([N+](=O)[O-])cc2)CS(=O)(=O)C/C1=C/c1ccc([N+](=O)[O-])cc1` here?
A: 2.21% (inactive)

Q: For `O=C(O)C(CCc1ccccn1)c1ccccc1` (configuration not stated), which inhibition is on record?
A: 3.61% (inactive)

Q: Which inhibition does the source give for `Cc1cc(NC(=O)C(C)SCC(=O)Nc2cccc(S(=O)(=O)N3CCCCCC3)c2)no1` (configuration not stated) here?
A: -1.84% (inactive)

Q: `COc1ccc(C2NCCCC2c2ccccc2)cc1` (configuration not stated) was tested. Which inhibition did it give?
A: -2.56% (inactive)

Q: For `COc1ccc2nc(N3C(=O)C(O)=C(C(=O)c4ccco4)C3c3ccco3)sc2c1` (configuration not stated), which inhibition is on record?
A: 7.88% (inactive)

Q: For `COc1ccc(C(CNC(=O)c2cccc(S(=O)(=O)Nc3ccc(Br)cc3)c2)N(C)C)cc1` (configuration not stated), which inhibition is on record?
A: -0.345% (inactive)

Q: Which inhibition does the source give for `CCOc1cccc(/C=N/N2C(=O)CSC2=S)c1O` here?
A: 6.88% (inactive)

Q: Which inhibition does the source give for `CC(=O)Nc1cccc(C(=O)OCC(=O)c2ccc3c(c2)OCO3)c1` here?
A: 69.4% (active)

Q: `O=C(Nc1ccc2ccccc2c1[N+](=O)[O-])c1ccccc1` was tested. Which inhibition did it give?
A: 3.22% (inactive)

Q: With `CCOc1ccc(CCNC(=O)CCc2nnc3ccc(N4CCCC4)nn23)cc1OCC` as the molecule, how does the inhibition read?
A: 17.6% (inactive)

Q: How did the inhibition turn out when `COc1c(O)cc2oc(-c3ccc(O)c(O)c3)cc(=O)c2c1O` was run?
A: 50.5% (active)

Q: Which inhibition does the source give for `Cc1noc(NS(=O)(=O)c2ccc(NC(=O)c3oc4ccc(F)cc4c3C)cc2)c1C` here?
A: 60% (active)
